# Out of some 190,000 compounds screened, about 4,100 (2.2%) were called active. The sample holds actives, similar compounds and a random draw of the others, so the mix is not that of the screen. A number with no mark means an inactive call.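 The calls were made as follows: active = thallium flux slope and its plate-corrected score both differing from the plate sample mean at a set confidence after two filtering rounds, in either direction; inactive = the rest.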
# Molecular target: Solute carrier family 12 member 5 (Homo sapiens) (UniProt Q9H2X9)
# Sequence (Q9H2X9 whole entry, looked up): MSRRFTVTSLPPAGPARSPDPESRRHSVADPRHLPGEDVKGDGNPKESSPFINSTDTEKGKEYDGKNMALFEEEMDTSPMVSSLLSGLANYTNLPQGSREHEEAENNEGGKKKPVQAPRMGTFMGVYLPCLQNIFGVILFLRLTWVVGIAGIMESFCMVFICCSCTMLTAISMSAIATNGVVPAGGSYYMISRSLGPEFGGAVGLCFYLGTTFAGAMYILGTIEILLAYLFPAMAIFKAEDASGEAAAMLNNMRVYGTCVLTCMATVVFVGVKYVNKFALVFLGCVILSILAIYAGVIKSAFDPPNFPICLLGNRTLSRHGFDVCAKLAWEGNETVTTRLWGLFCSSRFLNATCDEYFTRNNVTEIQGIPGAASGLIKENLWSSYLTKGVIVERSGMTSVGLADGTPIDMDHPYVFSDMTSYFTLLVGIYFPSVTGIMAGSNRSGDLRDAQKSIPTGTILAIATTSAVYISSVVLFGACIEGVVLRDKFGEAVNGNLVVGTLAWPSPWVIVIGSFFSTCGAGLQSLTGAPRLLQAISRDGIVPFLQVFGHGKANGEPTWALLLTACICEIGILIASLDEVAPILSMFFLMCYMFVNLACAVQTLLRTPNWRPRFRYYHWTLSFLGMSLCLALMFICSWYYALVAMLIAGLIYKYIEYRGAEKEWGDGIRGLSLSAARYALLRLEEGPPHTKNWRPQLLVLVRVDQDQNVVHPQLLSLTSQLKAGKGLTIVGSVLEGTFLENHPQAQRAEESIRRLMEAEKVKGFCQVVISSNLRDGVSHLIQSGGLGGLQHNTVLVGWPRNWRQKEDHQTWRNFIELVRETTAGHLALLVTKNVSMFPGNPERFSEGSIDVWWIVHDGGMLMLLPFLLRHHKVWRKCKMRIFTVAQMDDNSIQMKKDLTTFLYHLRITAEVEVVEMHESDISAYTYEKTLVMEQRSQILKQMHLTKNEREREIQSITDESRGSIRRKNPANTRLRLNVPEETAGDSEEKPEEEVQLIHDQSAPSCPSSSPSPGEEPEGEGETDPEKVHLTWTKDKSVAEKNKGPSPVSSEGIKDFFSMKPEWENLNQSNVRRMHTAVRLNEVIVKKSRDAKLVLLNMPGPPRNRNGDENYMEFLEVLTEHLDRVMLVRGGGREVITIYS
# Assay: modulation of human KCC2 ion transport – cell-based, HEK293 KCC2, FluoZin-2 fluorescence, MLSMR, primary screen (AID 1456);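 also: slope of fluorescence scaled to starting intensity during 10 to 20 s after thallium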
# Conditions: KCC2 cells, thallium flux FluoZin-2 fluorescence; at 10 µM
row,Structure (SMILES),B-score of Tl+ flux slope (higher = more flux/activation; lower = inhibition)
1,O=C(Nc1cccc(S(=O)(=O)NC2=NCCC2)c1)C1CCCCC1,0.665
2,CCc1c(C)nc2c(-c3ccccc3)c(C)nn2c1Nc1ccc(NC(C)=O)cc1,0.635
3,C=CCNC(=O)COC(=O)CNC(=O)c1cc(Cl)cc([N+](=O)[O-])c1,0.057
4,COc1ccc2c(c1)c1ncn(Cc3ccccn3)c(=O)c1n2C,-0.189
5,O=C(NCc1cccnc1)c1nc(-c2cccs2)no1,0.407
6,CC(C)c1nc(SCC(=O)NC(=O)NC(C)(C)C)n[nH]1,-0.671
7,Cc1cc(C)cc(N(CC(=O)NCCSCc2ccco2)S(C)(=O)=O)c1,-0.0202
8,NC(=O)N1CCc2ccccc21,0.799
9,COc1ccc(Cl)cc1S(=O)(=O)N1CCC(O)(c2ccc(Cl)cc2)CC1,-0.0293
10,O=C1NC(c2cccc(Cl)c2)Nc2ccccc21 (stereo not given),0.445
11,CCC1(C)Cc2c(sc3[nH]c(=S)n(Cc4ccccc4)c(=O)c23)CO1 (stereo not given),35.8 (active)
12,O=S(=O)(c1ccccc1)N1CN(Cc2ccc(F)cc2)c2nc3ccccc3nc21,-1.17
13,O=C(Nc1nnc(-c2ccccc2)o1)c1cc(-c2cccs2)nc2ccccc12,99.4 (active)
14,CC(C)CNC(=S)NC(=O)c1ccc(Cl)cc1,33 (active)
15,Cc1cc(F)ccc1NC(=O)C(C)n1c2ccccc2c2nc(=O)cc(C)n21 (stereo not given),-0.013
16,c1ccc2c(c1)OCCOCCOCCO2,-0.0153
17,COc1cc(NC(=O)c2cccnc2SC)cc(OC)c1,0.553
18,COc1ccc(-n2c(C)csc2=S)cc1,0.0167
19,CC(C)CCN1NC2(CCC(C)CC2)NC1=S (stereo not given),1.32
20,CS(=O)(=O)N(CC(=O)Nc1ccc(Cl)c(Cl)c1)C1CCCCC1,-0.64
21,O=C(NCc1cccnc1)Nc1ccccc1F,0.189
22,Fc1cc(F)c2nc(Nc3nc4c(F)cccc4s3)sc2c1,69.3 (active)
23,O=c1[nH]n(-c2cccc(Cl)c2)c2ncccc12,0.268
24,Cc1ccc(-c2csc(NNC(=O)c3ccccc3)n2)cc1,-5.47
25,CCOC(=O)NNC(=O)c1ccc(Cl)cc1,0.095

row,Structure (SMILES),B-score of Tl+ flux slope (higher = more flux/activation; lower = inhibition)
1,Nc1nnn(CC(=O)N/N=C/c2ccc(O)cc2)n1,0.292
2,O=C(O)c1ccccc1OCc1ccccc1Cl,0.00686
3,Cc1oc2nc(SCC(=O)Nc3ccc(S(N)(=O)=O)cc3)nc(NC(=O)c3ccccc3)c2c1C,6.29 (active)
4,COc1cccc(NC(=O)CN(C)CC(=O)Nc2ccc3c(c2)CCC3)c1,-0.353
5,COC(=O)[C@H](C)[C@H]1C[C@]1(C)[C@H](NC(=O)OCc1ccccc1)c1ccccc1,2.81
6,O=C(O)CCSc1nnc(-c2ccccc2)n1-c1ccccc1,0.407
7,Cc1ccc(N2C(=O)CN=C2Nc2nc(C)cc(C)n2)cc1,0.73
8,COc1ccc(/C=C/C(=O)c2ccc(OC)cc2O)cc1,-1.21
9,Cn1c(SCC(=O)N2CCOCC2)nnc1-c1ccc2ncccc2c1,-0.0283
10,COc1ccc(CNC(=O)C(Cc2ccccc2)n2cccc2)cc1 (stereo not given),-2.15
11,CC(=O)N1CCC(N(C(=O)Nc2ccc(Cl)cc2)C(C)C)CC1,0.402
12,CC(=O)NNc1cc(=O)c2c(=O)n(C)c(=O)n(C)c2[nH]1,6.19 (active)
13,C=CCNC(=S)NNC(=O)COc1c(Cl)cc(Cl)cc1Cl,7.57 (active)
14,COC(=O)CSc1nc(C2CC2)nc2ccccc12,-0.171
15,Cc1cc(C)c(C)c(S(=O)(=O)N[C@@H](C)C(=O)OC(C)C(=O)NC(N)=O)c1C (stereo not given in full),-0.78
16,CCC(C)(C)NC(=O)C(c1ccc(O)cc1)N(C(=O)Cn1nnc2ccccc21)c1ccc(NC(C)=O)cc1 (stereo not given),1.51
17,O=C(CCc1ccccc1)NCc1cccnc1,0.123
18,O=C(NN=C1CCC(=NNC(=O)c2cccnc2)CC1)c1cccnc1,0.0392
19,Oc1ccc(N=Nc2nccs2)c(O)c1,0.824
20,COC(=O)c1c(C)oc(C)c1S(=O)(=O)NCc1ccc(Cl)cc1,-0.208
21,COc1ccc(NCc2nnc(SCc3ccccc3)n2-c2ccc(OC)cc2)cc1,-2.95
22,CC(=O)NC(=S)Nc1ccc(NC(=O)c2cccnc2)cc1,1.03
23,Cc1ccc(C(=O)NC(=S)Nc2ccccc2C)cc1,26.9 (active)
24,COc1ccc(C2/C=C\CN(CC(C)C)CC(=O)N2Cc2ccc(F)cc2)cc1 (stereo not given),-1.57
25,O=c1[nH]c2cccnc2n1-c1ccc([N+](=O)[O-])cc1,1.09

row,Structure (SMILES),B-score of Tl+ flux slope (higher = more flux/activation; lower = inhibition)
1,O=C(CCn1c(=S)[nH]c2ccccc2c1=O)NCCCN1CCCC1=O,-0.0162
2,Cc1cccc(C(=O)OCC(=O)NCC(C)C)c1O,-0.558
3,COc1ccc(CCNS(=O)(=O)c2cccc3cccnc23)cc1OC,-0.941
4,Nc1c(C(=O)NCc2ccccc2)nnn1Cc1cccc(Cl)c1,-1.02
5,COc1ccc(CNC(=O)CCn2cccc2)cc1,7.58 (active)
6,[O-][N+]12CCCCC1CCCC2CO (stereo not given),-0.0478
7,Cc1ccc(C)c(NC(=O)CCC(=O)NNC(=O)c2cccs2)c1,-1.3
8,CCCC(=O)N1c2ccccc2NC2=C(C(=O)CCC2)C1c1ccc(F)cc1 (stereo not given),2.84 (active)
9,O=C(NNC(=S)NC(=O)c1cn(-c2ccccc2)nc1-c1ccccc1)c1ccncc1,8.65 (active)
10,CCOC(=O)c1c(C)[nH]c(C)c1C(=O)CSc1nc(N)cc(N)n1,6.26 (active)
11,CCOC(=O)CSc1nnc(CNc2nc(-c3ccccc3)cs2)n1C,-1.31
12,O=C(c1cc(COc2c(F)cccc2F)on1)N1CCSCC1,-0.926
13,CC(=O)Nc1ccc(OCC(=O)NCc2ccc(C)cc2)cc1,-0.00613
14,Cc1ccc(NC(=S)NC2CCCC2)cc1,-0.0505
15,CC(=O)c1sc(NC(=O)CCCOc2ccccc2C)nc1C,0.355
16,CCNC(=O)CCc1nc(-c2ccc(C)cc2)no1,0.371
17,Cc1cccc(NC(=O)Nc2nnc(-c3ccccc3)o2)c1,2.01
18,CCOCC(=O)Nc1sc2c(c1C(=O)OCC)CCCC2,0.549
19,O=C(CC(c1ccccc1)c1cc(Cl)ccc1O)NCCN1CCOCC1 (stereo not given),-0.0272
20,CN1CCC(=NNC(=O)CN(c2cccc(Cl)c2)S(C)(=O)=O)CC1,0.643
21,O=C1/C(=C/c2cccs2)SC(=S)N1C1CCS(=O)(=O)C1 (stereo not given),-0.225
22,O=C(CN1CCN(Cc2ccccc2)CC1)NC(c1ccccc1)c1ccccc1,-2.1
23,Cc1cc(C)nc(Nc2n[nH]c(-c3ccccc3N)n2)n1,0.274
24,Cc1ccc(OCC(=O)N2CCN(C(=O)c3cccnc3)CC2)cc1,2.71 (active)
25,Cc1csc(NC(=S)Nc2cccc(Cl)c2)n1,63.6 (active)

row,Structure (SMILES),B-score of Tl+ flux slope (higher = more flux/activation; lower = inhibition)
1,COc1cc2[nH]c(=S)n(Cc3ccc(F)cc3)c(=O)c2cc1OC,0.913
2,Cc1ccc(/C=C/C(=O)O)cc1S(=O)(=O)N1CCC(Cc2ccccc2)CC1,-2.01
3,O=C1C2C3C=CC(C3)C2C(=O)N1c1ccc(S(=O)(=O)Nc2nccs2)cc1 (stereo not given),0.592
4,CCn1cc(C(=O)NCCCN2CCCCCC2)c(=O)c2cc(S(=O)(=O)N3CCc4ccccc4C3)ccc21,0.575
5,CNC1(c2nnnn2-c2c(C)cccc2C)CCOC(C)(C)C1 (stereo not given),-0.333
6,CCCCn1c(=O)c(C(C)=O)c(O)c2ccccc21,-0.478
7,O=S(=O)(c1ccc(F)cc1)N1CCN(C(=S)NC2CCCC2)CC1,-0.0466
8,FC(F)Oc1ccccc1NC(=S)Nc1cccc(Cl)c1Cl,6.89 (active)
9,Nc1ncc(-c2cc3ccccc3oc2=O)s1,-0.488
10,Cc1ccc(/C=N/NC(=S)Nc2cccc(S(=O)(=O)N(C)C)c2)o1,11.8 (active)
11,O=C(CSc1nc2ccccc2o1)N/N=C/c1ccccc1C(=O)O,0.867
12,COC(=O)c1sccc1NC(=O)COc1ccc(Cl)cc1,0.143
13,Cc1cccc(-n2c(=O)c3c(C)c(C)sc3n(CC(N)=O)c2=O)c1,0.771
14,C/C=C/C(=O)Nc1ccc(N2CCN(c3ccc(C(F)(F)F)cn3)CC2)nc1,-0.115
15,CC(C)(C)NC(=O)NC(=O)COC(=O)Cc1ccc(Cl)cc1Cl,0.383
16,CCCCC(CC)CNC(=O)C(=O)C1C(=O)Nc2ccccc21 (stereo not given),8.5 (active)
17,C=CCNC(=S)N1CCc2[nH]c3ccccc3c2C1,-0.783
18,O=C(Nc1cc(C(F)(F)F)ccc1Cl)C(=O)N1CCCCC1,0.245
19,Cn1c(CCCOc2ccc(Cl)cc2Cl)n[nH]c1=S,-7.28 (active)
20,Cc1cc(C)cc(NC(=O)Cn2cnc3c(nnn3Cc3ccc(F)cc3)c2=O)c1,0.19
21,N#Cc1c(-c2ccc(Cl)cc2)c2c([nH]c1=S)CCCC2,13.8 (active)
22,CN=C1C=C/C(=N/N=c2\ccn(O)cc2C)C=C1C,0.0998
23,COc1ccc2[nH]c(=O)c(CNc3ccc(C)c(C)c3)cc2c1,0.158
24,NC(=S)Nc1c(Cl)cccc1Cl,0.0214
25,O=[N+]([O-])c1ccc2c(c1)C(O)n1nc(-c3ccccc3)nc1S2 (stereo not given),0.824

# Source: PubChem BioAssay AID1456 (Vanderbilt High Throughput Screening Facility, 2008)
